Screening results deposited in PubChem BioAssay by Broad Institute.
FGF22 binding: FGF22 (human) thermal shift binding; recombinant FGF22 thermal shift, SYPRO orange fluorescence; percent of sucrose octasulfate shift, DMSO zero; activity (Tm shift, normalised), % at 9.99 µM; AID 651658; Q9HCT0; 1.5% of 340,000 active;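 active means mean Tm shift, scaled 0 neutral to 100 positive control, at about 1.3% or above, every replicate too, limit read from the data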
dFosB act: activators of mouse delta FosB homodimer. P13346. purified delta FosB, TAMRA-CDK5 oligo fluorescence polarization; percent of positive-control signal above neutral wells. activation, % at 25 µM. 0.99% of 340,000 active. AID 493131;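 active means mean activation above about 17%, with every replicate also reaching it, limit read from the data, passing the limit was not always enough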
Target sequence (P13346 whole entry, looked up): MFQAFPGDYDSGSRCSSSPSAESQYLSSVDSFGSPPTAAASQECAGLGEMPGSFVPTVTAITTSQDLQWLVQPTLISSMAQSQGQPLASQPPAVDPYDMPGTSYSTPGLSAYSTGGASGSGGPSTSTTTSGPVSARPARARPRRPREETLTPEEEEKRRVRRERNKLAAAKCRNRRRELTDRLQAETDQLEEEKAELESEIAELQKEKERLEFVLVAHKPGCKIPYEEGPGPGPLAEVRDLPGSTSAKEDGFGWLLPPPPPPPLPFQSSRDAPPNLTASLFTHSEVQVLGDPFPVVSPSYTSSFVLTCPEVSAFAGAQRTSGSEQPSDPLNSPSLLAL
PvdQ inh: P. aeruginosa PvdQ acylase inhibition; inhibition, % at 10 µM; 0.063% of 340,000 active; purified PvdQ acylase, fluorescence plate reader; in the data active means inhibition above about 30%, passing the limit was not always enough;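 further: 0% = vehicle neutral wells and 100% = reference inhibitor wells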
PglD DTNB: PglD (C. jejuni) enzyme inhibition. purified PglD enzyme, DTNB colorimetric CoA detection. inhibition, % at 12.5 µM. 0.098% of 360,000 active. AID 602405; in the data active means inhibition above about 16%, passing the limit was not always enough
CDK5 p35 inh: CDK5/p35 (human) kinase inhibition; Q00535+Q15078; Recombinant CDK5/p35, ADP-Glo luminescence, 60 min; inhibition, % at 10 µM; 0.01% of 330,000 active;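 active means highest replicate inhibition of at least 50% and at least 75% of replicates reaching 50%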;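 further: plate controls were DMSO neutral control for no effect and GW8510 at 10 µM for full effect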
SIRT5 inh: blocks human SIRT5 desuccinylation of peptide; AID 652115; 1.1% of 330,000 active; Purified SirT5, succinyl-peptide AMC, trypsin-coupled fluorescence; inhibition, % at 15 µM; in the data active means inhibition above about 15%
Target sequence (Q9NXA8 whole entry, looked up): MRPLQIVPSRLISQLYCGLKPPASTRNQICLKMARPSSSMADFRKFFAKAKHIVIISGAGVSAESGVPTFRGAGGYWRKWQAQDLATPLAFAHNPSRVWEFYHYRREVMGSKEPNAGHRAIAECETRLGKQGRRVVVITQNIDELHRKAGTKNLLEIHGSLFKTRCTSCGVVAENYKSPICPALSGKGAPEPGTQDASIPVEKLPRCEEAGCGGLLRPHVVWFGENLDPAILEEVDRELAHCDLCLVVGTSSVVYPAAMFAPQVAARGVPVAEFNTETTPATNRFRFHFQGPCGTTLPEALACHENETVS
An asterisk follows results filed as active; nt = no result shown; ! = repeats disagree. Sampled rows, rich in hits. Any-hit rate of the full collection: about 2.8%.

SMILES | FGF22 binding | dFosB act | PvdQ inh | PglD DTNB | CDK5 p35 inh | SIRT5 inh
CSc1ncccc1C(=O)NCCc1ccccc1 | 43* | -7 | -15 | -1 | 2 | -2
CC(=O)N/N=C(\C)c1ccc2c(c1)OCCO2 | 43* | -2 | -10 | nt | 2 | 0
CCn1ncc(-c2cc(C(=O)O)no2)c1C | 43* | -3 | -5 | nt | -1 | 1
Cc1cc(C(F)(F)F)nc(SCCN2CCOCC2)c1C#N | 43* | -2 | -3 | nt | -2 | 2
CCN(CC)CCN(C(=O)c1ccccc1OC)c1nc2ccc(F)cc2s1 | 0 | -13 | -18 | nt | 1 | -2
O=C(O)C1CCCCC1C(=O)Nc1nc(-c2ccc(Cl)s2)cs1 (stereo not drawn) | 43* | 0 | 7 | nt | -1 | 4
CNC(=O)c1nnsc1S(=O)(=O)c1ccc(Cl)cc1 | 43* | -1 | 5 | 3 | 1 | -6
CO[C@@H](C(=O)N(C)C[C@H]1OCc2ccccc2-c2ccccc2C(=O)N([C@@H](C)CO)C[C@@H]1C)c1ccccc1 | 0 | nt | nt | 5 | nt | 19*
COc1ccc(-n2nnnc2SCC(=O)N(C)C2CCS(=O)(=O)C2)cc1 (stereo not drawn) | 43* | 0 | -12 | nt | 2 | nt
O=C(Nc1ccnn1C1CCN(C(=O)c2ccc(C(F)(F)F)cc2)CC1)C1CC1 | 0 | -13 | -6 | nt | -7 | 23*
C[C@H]1CN([C@@H](C)CO)S(=O)(=O)c2ccc(C#CCN(C)C)cc2O[C@H]1CN(C)Cc1ccncc1 | 0 | nt | nt | 8 | nt | 1
CCOc1ncccc1C(=O)OCC(=O)NCc1ccc2c(c1)OCO2 | 43 | 2 | 8 | nt | 0 | -1
NS(=O)(=O)c1cccc(NC(=O)CSc2n[nH]c(-c3ccccc3Br)n2)c1 | 1.9* | -4 | 3 | -1 | 9 | -2
COCC(=O)Nc1cccc(-c2ccc3nncn3n2)c1 | 0 | -15 | -7 | 0 | 0 | -2
Cc1nnc(SCC(=O)Nc2ncc3c(n2)CCCC3=O)s1 | nt | 0 | -19 | 2 | -1 | nt
COc1cc2c(cc1OC)CN(C(=O)[C@@H]1[C@H]3C(=O)O[C@H](c4ccccc4)[C@H](c4ccccc4)N3[C@H](c3ccc(OCCO)cc3)[C@@]13C(=O)Nc1ccc(C#CCNC(N)=O)cc13)CC2 | 0 | nt | nt | -1 | nt | 23*
CCC(=O)N[C@H]1C=C[C@@H](CC(=O)NCc2ccccc2F)O[C@@H]1CO | 0 | nt | nt | 4 | nt | 1
COc1ccc(CCNC(=O)c2n[nH]c(=O)c3ccccc23)cc1 | nt | -8 | -7 | 4 | -1 | nt
COc1ccccc1C(=O)Nc1ccc2c(c1)C(=O)N(C)C[C@H](OC)[C@H](C)CN(C)[C@H](C)CO2 | 0 | nt | nt | nt | nt | 2
O=C(Nc1cc(F)ccc1F)N1C[C@@H]2[C@H](c3ccccc31)[C@H](CO)N2Cc1ccncc1 | 0 | nt | nt | 0 | nt | 22*
O=C(Nc1ccc2oc(-c3ccncc3)nc2c1)c1ccc2c(c1)OCO2 | 0 | -7 | -14 | nt | 0 | 1
CC=Cc1ccc2n(c1=O)C[C@@H]1[C@@H](CO)[C@H](C(=O)NCCC)[C@H]2N1Cc1cccnc1 (mixture of isomers) | 0 | nt | nt | 2 | nt | -4
Cc1ccc(S(=O)(=O)N(C)C[C@@H]2OCCCC[C@H](C)Oc3ccc(NS(=O)(=O)c4ccccc4)cc3C(=O)N([C@H](C)CO)C[C@@H]2C)cc1 | 0 | nt | nt | -1 | nt | 21*
COC(=O)C[C@H]1C[C@@H]2c3cc(N(C)C)ccc3O[C@@H]2[C@@H](CO)O1 | -1 | nt | nt | 3 | nt | 0
O=C1CN(Cc2ccc(F)cc2)C[C@@H]2[C@@H](c3ccc(-c4ccccc4F)cc3)[C@H](CO)N12 | nt | nt | nt | nt | nt | 1
SMILES | FGF22 binding | dFosB act | PvdQ inh | PglD DTNB | CDK5 p35 inh | SIRT5 inh
COCC(=O)Nc1ccc2c(c1)[C@@H]1C[C@@H](CC(=O)N3CCc4ccccc4C3)O[C@@H](CO)[C@@H]1O2 | 0 | nt | nt | -1 | nt | 6
O=C(CNC(=O)C1CC1)Nc1ccc(F)c(F)c1F | 43* | -2 | -20 | -1 | 0 | -1
COc1ccc(C(=O)Nc2ccc(N3CCCC3)cc2)cc1 | nt | 29* | -7 | 7 | -6 | nt
Nc1nc(NCCCN2CCOCC2)nc(Nc2ccc(F)cc2)c1[N+](=O)[O-] | nt | 31* | -5 | nt | 0 | nt
O=C(c1ccc(OC2CCN(Cc3ccccn3)CC2)cc1)N1CCCCO1 | 43* | -3 | -12 | -1 | 0 | -5
CC(C)(C)S(=O)N1Cc2cc(=O)n(Cc3ccccc3)c(CCO)c2[C@H]1CCO (stereo partly drawn) | 0 | -10 | -8 | -4 | 0 | 26*
C/C(=N\Nc1nc2ccccc2[nH]1)c1ccc2c(c1)OCCO2 | 0 | 15 | -10 | nt | 1 | 3
CCc1cc(CNC(=O)CCc2nnc(Cc3cccc(C)c3)o2)on1 | 0 | 0 | 1 | -2 | 1 | -7
Cc1occc1-c1n[nH]c(=S)n1C | 43* | -3 | 5 | nt | -1 | 0
CN(CCOc1ccccc1)C(=O)c1cc([N+](=O)[O-])cc([N+](=O)[O-])c1 | 0 | -6 | -9 | nt | -6 | 27*
COc1ccc(S(=O)(=O)N(C)C[C@H]2OCCCC[C@@H](C)Oc3ccc(NC(=O)CCC(F)(F)F)cc3C(=O)N([C@H](C)CO)C[C@H]2C)cc1 | 1 | nt | nt | -1 | nt | 10
CCn1c(=O)cc(OCC(=O)Nc2ccc(OC)c(OC)c2)c2ccccc21 | 43* | -7 | -12 | nt | 0 | -3
Cc1cc2c(=Cc3ccc(N(C)C)cc3)c3ccccc3n2[n+]1C | 0 | 100* | 11 | nt | 6 | 3
O=C(c1ccc(F)cc1)N1CC(=O)N2[C@@H](CO)[C@H](c3ccc(C#CC4CCCCC4)cc3)[C@@H]2C1 | nt | nt | nt | nt | nt | 4
COc1ccc(/C=C2\SC(=S)N(CC(=O)NC3C=CS(=O)(=O)C3)C2=O)cc1 (stereo not drawn) | 0 | 85* | -9 | 1 | -4 | 11
O=C(Cc1ccc(F)cc1)Nc1cccc(-c2ccc3nncn3n2)c1 | 44* | -30 | -6 | nt | -2 | -2
O=C1CNC(=S)N1Cc1ccccc1 | 43* | 5 | -2 | nt | 0 | -1
Cc1noc(C)c1NC(=O)N(C)C[C@@H]1Oc2ccc(NC(=O)CCCCCC(=O)Nc3ccccc3N)cc2C(=O)N([C@@H](C)CO)C[C@@H]1C | 0 | nt | nt | -4 | nt | nt
COc1ccc(CCNC(=O)[C@H](C)NC(=O)N2CCn3c2nc2ccccc23)cc1OC | 0 | -4 | -13 | -1 | -3 | 30*
O=C(NCCNC(=O)c1ccc(-c2ccc(Cl)c(Cl)c2)o1)c1cnccn1 | 0 | -29 | -14 | -2 | -1 | -5
CCN1CCN(c2ccc(NC(=O)c3ccc(Br)o3)cc2)CC1 | 0 | 1 | -6 | 3 | -1 | -1
